# From PubChem BioAssay (NCATS)
# Records with an inconclusive call do not appear. Where a call stands in place of a potency, no number is given. Activity calls are given as the source filed them. Calls come from the whole dose curve; as a rule, active = well fitted cell-killing curve with a large enough effect; inconclusive = small, poorly fitted or top-dose-only effect, or effect the other way; inactive = flat fitted curve, though single readings scatter.
# System: PA-1
# Assay: Primary qHTS to identify gynecologic anti-cancer compounds using libraries of approved drugs and bioactive compounds (AID 1345084); note: nearly all actives have a fitted effect of over 55% in size
# Details: Gynecologic cancer cell panel viability, ATPlite luminescence, 48 h; series mostly up to 57.5 µM
# In short: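 Cell viability after 48 h drug treatment, ATPlite luminescence readout; five doses.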
row,SMILES,Potency
1,C[C@@H]1N[C@H]2N(C1=O)c1ccccc1[C@@]2(O)C[C@@H]1C(=O)N[C@@H](C)c2nc3ccccc3c(=O)n21,inactive
2,COC(=O)C1=CO[C@@H](O[C@@H]2O[C@H](CO)[C@@H](O)[C@H](O)[C@H]2O)[C@H]2[C@@H]1C=C[C@@]21C=C([C@H](C)O)C(=O)O1,inactive
3,CC(C)C(NC(=O)c1ccc2ccccc2n1)C(=O)NC(CC(=O)O)C(=O)COc1c(F)cccc1F (configuration not stated),inactive
4,CC1CCCCN1S(=O)(=O)c1ccc(N2CCCC2=O)cc1 (configuration not stated),inactive
5,COc1cc2c(cc1OC)N1C(=O)C[C@]34C=CCN5CC[C@@H]2[C@@H](CC3)[C@]514,inactive
6,C=C1CC2C(C)(CCC(=O)O)C(C(C)(C)O)CCC2(C)C2C(=O)OC(C)(C(=O)OC)C(=O)C12C (configuration not stated),inactive
7,CCc1ccc(Cc2ccc3c(c2)[C@]2(OC3)O[C@H](CO)[C@@H](O)[C@H](O)[C@H]2O)cc1,inactive
8,OC[C@H]1O[C@@H](Oc2cc(O)c3c(c2)O[C@@H](c2ccc(O)cc2)[C@H](O)C3)[C@H](O)[C@@H](O)[C@@H]1O,inactive
9,CC[C@@](C)(Nc1ccnc(-c2c[nH]c3ncccc23)n1)C(=O)NCC(F)(F)F,inactive
10,CC1=C(C(=O)O)/C(=C/CO[C@@H]2O[C@H](COC(=O)/C=C/c3ccc(O)cc3)[C@@H](O)[C@H](O)[C@H]2O)C(O)C1 (some centres not stated),inactive
11,C[C@H](CCC(=O)O)[C@H]1CC[C@H]2[C@@H]3C[C@H](O)[C@@H]4C[C@H](O)CC[C@]4(C)[C@H]3CC[C@]12C,inactive
12,CC1CC[C@]2(C(=O)O)CC[C@]3(C(=O)O)C(=CCC4[C@@]5(C)CC[C@H](O[C@@H]6O[C@H](CO)[C@@H](O)[C@H](O)[C@H]6O)C(C)(C)C5CC[C@]43C)C2C1C (some centres not stated),inactive
